Hit rate of the full screen: of about 310,000 compounds, about 14,000 (4.5%) showed an effect of 50% or more. The effect is printed as a negative number. The sample as a whole holds a higher share of strong results than the screen did.
Biological target: human ether-à-go-go-related gene (hERG) potassium channel (human, UniProt Q12809)
Assay: primary screen, population patch clamp on CHO cells stably expressing hERG; higher = less effect of the substance
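Further: peak tail current of the secondary pulse compared with the same well before compound.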

human ether-à-go-go-related gene (hERG) potassium channel, sequence (Q12809 whole entry, looked up): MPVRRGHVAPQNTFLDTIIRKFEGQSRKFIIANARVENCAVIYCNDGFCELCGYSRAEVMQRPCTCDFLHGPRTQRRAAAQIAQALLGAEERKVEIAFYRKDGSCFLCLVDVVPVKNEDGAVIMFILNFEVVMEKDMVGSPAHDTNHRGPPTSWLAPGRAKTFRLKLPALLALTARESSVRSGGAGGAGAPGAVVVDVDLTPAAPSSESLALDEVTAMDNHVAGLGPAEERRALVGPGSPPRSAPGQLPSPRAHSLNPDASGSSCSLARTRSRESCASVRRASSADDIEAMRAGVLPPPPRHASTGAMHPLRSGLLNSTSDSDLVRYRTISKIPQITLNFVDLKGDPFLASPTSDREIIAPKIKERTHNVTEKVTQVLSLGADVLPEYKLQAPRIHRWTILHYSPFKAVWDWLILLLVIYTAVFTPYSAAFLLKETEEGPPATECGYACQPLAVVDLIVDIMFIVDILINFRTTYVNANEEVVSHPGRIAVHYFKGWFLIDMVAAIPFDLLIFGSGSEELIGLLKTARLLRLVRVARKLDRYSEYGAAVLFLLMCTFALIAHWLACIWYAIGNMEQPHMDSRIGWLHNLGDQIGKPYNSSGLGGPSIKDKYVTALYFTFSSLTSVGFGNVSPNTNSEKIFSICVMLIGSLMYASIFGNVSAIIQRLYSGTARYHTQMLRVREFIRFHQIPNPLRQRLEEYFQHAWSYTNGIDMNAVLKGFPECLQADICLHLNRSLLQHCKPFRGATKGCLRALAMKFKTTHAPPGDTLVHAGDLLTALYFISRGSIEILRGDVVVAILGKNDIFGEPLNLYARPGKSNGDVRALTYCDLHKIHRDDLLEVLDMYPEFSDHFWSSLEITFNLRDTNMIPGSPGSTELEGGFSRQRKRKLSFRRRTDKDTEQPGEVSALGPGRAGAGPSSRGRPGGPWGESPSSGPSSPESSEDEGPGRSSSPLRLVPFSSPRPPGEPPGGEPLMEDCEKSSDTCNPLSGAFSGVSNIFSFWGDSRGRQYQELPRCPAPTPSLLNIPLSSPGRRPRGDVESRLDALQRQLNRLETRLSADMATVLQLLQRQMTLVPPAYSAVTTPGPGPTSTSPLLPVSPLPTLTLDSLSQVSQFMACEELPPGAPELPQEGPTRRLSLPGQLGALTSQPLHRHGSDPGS

| Structure (SMILES) | hERG current change (%, negative = inhibition) at 10uM |
| --- | --- |
| O=C(COC(=O)CNC(=O)c1ccccc1F)NCC(F)(F)F | 9.36% |
| Cc1c(NC(=O)CSCc2ccccc2)cccc1C(=O)O | 18% |
| O=C(COc1ccc(Cl)cc1)NCC(=O)N/N=C/c1cccs1 | 12% |
| Cc1cc(Cl)ccc1C(=O)C1CCCN(C(=O)c2nonc2C)C1 (centres unmarked) | -26.3% |
| O=C(CSCc1cccc(Br)c1)NC1CC1 | -6.25% |
| CC1=C(C(=O)Nc2ccccc2)C(c2ccco2)NC(=O)N1 (centres unmarked) | 14.5% |
| COc1cc(/C=C/C(=O)OCC(=O)Nc2cc(C(F)(F)F)ccc2N2CCOCC2)ccc1O | -0.592% |
| C/C(Cn1nc([N+](=O)[O-])cc1C)=N\NC(=O)COc1ccccc1[N+](=O)[O-] | -17.4% |
| COc1cc(O)c(C(CCN2CCOCC2)c2cc(OC)c(OC)c(OC)c2)c(OC)c1 (centres unmarked) | 8.02% |
| Cc1ccc(C(=O)N/C(=C/c2ccc(F)cc2)C(=O)NCc2ccncc2)cc1 | -72.8% |
| CSc1cccc(NC(=O)C2CCCN(c3ncnc4c3nc3n4CCCCC3)C2)c1 (centres unmarked) | -47.9% |
| Cc1ccc(CSCC(=O)N/N=C/c2cccc(OC3CSC3)c2)cc1 | 11.4% |
| CC(NC(=O)c1cc(S(=O)(=O)N(C)C)ccc1Cl)c1ccc(-n2ccnc2)cc1 (centres unmarked) | -76.8% |
| O=C(O)c1cc([N+](=O)[O-])ccc1N1CCC(Cc2ccccc2)CC1 | -4.42% |
| COc1ccc2sc(N(CCCN(C)C)C(=O)c3ccc(S(=O)(=O)N4CCc5ccccc5C4)cc3)nc2c1.Cl | -6.59% |
| O=C(O)CNC(=O)/C(=C\c1cccc([N+](=O)[O-])c1)NC(=O)c1ccco1 | 15.7% |
| CC(=O)c1ccc(OCC(=O)OC(C)C(=O)NC2CCCCC2C)cc1 (centres unmarked) | 26.9% |
| CC(C)[C@H](NC(=O)[C@H]1N2C(=O)c3ccccc3C2SC1(C)C)C(=O)NCc1ccco1 (some centres unmarked) | 2.21% |
| CN1CCN(Cc2nnc3n2-c2ccc(Cl)cc2C(c2ccccc2)=NC3)CC1.O=CO | -64.7% |
| Cc1ccc(NC(=O)CN2CCN(c3ccccn3)CC2)c(Cl)c1 | -1.57% |

| Structure (SMILES) | hERG current change (%, negative = inhibition) at 10uM |
| --- | --- |
| CCC(CC)C(=O)Nc1cccc(/C(C)=N/NC(=O)c2ccccc2Cl)c1 | 6.73% |
| COc1cccc(-c2nc(CS(=O)(=O)CC(=O)N3CCN(C)CC3)c(C)o2)c1 | 8.02% |
| COCC(=O)N(C)c1nnc(-c2ccc([N+](=O)[O-])cc2)s1 | 6.65% |
| COc1ccc(C(CNC(=O)c2ccc(NS(=O)(=O)c3ccc(F)c(C)c3)cc2)N(C)C)cc1 (centres unmarked) | -25.8% |
| O=C(Nc1cccc(-n2cnnn2)c1)c1ccc(Cl)cc1Cl | 4.58% |
| C=CCn1c(CCNC(=O)c2cccs2)nnc1SCC(=O)Nc1cccc(C(C)=O)c1 | 7.23% |
| CCCCN(CC)Cc1c(C)[nH]c2ccccc2c1=O | -20.7% |
| Cc1cc(C)n2nc(CC(=O)NC3CCCCCC3)nc2n1 | 5.03% |
| CN(CC(=O)Nc1ccccc1C(F)(F)F)C(=O)c1cc2c(s1)CCCCC2 | -29.2% |
| COc1ccc(CCNC(=O)c2cc3c(=O)n4cccc(C)c4nc3n(Cc3ccco3)c2=N)cc1OC | -80.9% |
| CCn1cc(C(=O)NCCCOC)c(=O)c2cc(S(=O)(=O)N(C)C3CCCCC3)ccc21 | -23% |
| COC(=O)c1sc(S(=O)(=O)NCCC(=O)O)c(C(=O)OC)c1C | 5.17% |
| COc1ccc(CN2C(=O)c3cccnc3C2=O)cc1S(=O)(=O)NC1CCCCC1C (centres unmarked) | 10.8% |
| Cc1ccc(NC(=O)C2CCC(=O)N2C(=O)OCc2ccccc2)cc1 (centres unmarked) | -23.5% |
| S=c1[nH]nc(-c2ccncc2)n1/N=C/C=C/c1ccccc1 | 8.71% |
| COc1ccc(Br)cc1/C(C)=N/NC1=NCCN1.Cl | -26.7% |
| Clc1ccc(Cn2c(-c3cccnc3Cl)nc3ccccc32)cc1 | -70.7% |
| CCN(CC)S(=O)(=O)c1ccc(C(C)NC(=O)C2CCCN2C(=O)c2cccs2)cc1 (centres unmarked) | -15.5% |
| C=CCn1c(CCNC(=O)c2cccs2)nnc1SCC(=O)Nc1cccc(Cl)c1C | -57.6% |
| CNC(=O)C(Sc1nc(C)nc2c1oc1ccccc12)C(C)=O (centres unmarked) | 2.63% |

| Structure (SMILES) | hERG current change (%, negative = inhibition) at 10uM |
| --- | --- |
| Cc1cc(=O)oc2c(C)c(OCC(=O)Nc3cccnc3)ccc12 | -25.3% |
| CCOc1ccccc1NC(=O)CCNS(=O)(=O)c1ccccc1 | 17.6% |
| O=C(Nc1ccccc1C(=O)Nc1ccccc1C(=O)O)c1ccccc1 | 20.5% |
| Cc1cc(C(=O)Nc2nnc(C3CCCCC3)s2)cs1 | -5.46% |
| Cc1ccc(S(=O)(=O)CC(=O)N2CCN(c3cccc(C(F)(F)F)c3)CC2)cc1 | -50.4% |
| CC(NC1CCCCC1)C(O)C12CC3CC(CC(C3)C1)C2.Cl (centres unmarked) | -16.4% |
| CCc1nc2c(sc3nc4c(cc32)COC(C)(C)C4)c(=O)n1CCN(CC)CC | -38.1% |
| O=S(=O)(c1ccccc1)N1CCN(c2nc(-c3cccs3)nc3ccccc23)CC1 | 9.84% |
| COc1ccc(Nc2nnc(-c3ccc(C(=O)NCCO)cc3)c3ccccc23)cc1 | -4.6% |
| CC(=O)c1ccc(NC(=O)CSc2ccc3nnc(-c4ccccn4)n3n2)cc1 | -64.7% |
| CC(C)Cn1c(SCC(=O)NCc2ccc(Cl)cc2)nnc1-c1cccc(S(=O)(=O)N2CCOCC2)c1 | -52.9% |
| CC(C)Oc1ccc(CN2CCCC(CO)(Cc3ccc(F)cc3)C2)cc1 (centres unmarked) | -58.7% |
| O=C(CC1(c2ccc(Cl)cc2)C2CC3CC(C2)CC1C3)NCCO (centres unmarked) | -7.17% |
| Cc1cc(N2CCCC(C(=O)Nc3ccc4c(c3)CCC4)C2)n2ncnc2n1 (centres unmarked) | -57.2% |
| CC(C)CNc1nc(NC(C)(C)C)nc(Oc2ccc(=O)[nH]n2)n1 | 9.66% |
| O=C(Nc1ccccc1Br)C(=O)N1CCCC1 | 3.44% |
| CS(=O)(=O)O.O=C(O)c1ccc2c(c1)c1c3n2CCNC3CCC1 (centres unmarked) | 20.7% |
| CSCc1nnc2n1-c1ccc(Cl)cc1C(c1ccccc1)=NC2 | -17% |
| CC(C)c1ccc(/C=C(\NC(=O)c2ccccc2)C(=O)NCCN2CCOCC2)cc1 | -61% |
